Reference: PubChem BioAssay
Results filed as inconclusive are left out. The source made the active and inactive calls. Cut-off read from the data, not from the text of the source, unless noted: active = inhibition above about 80%; inactive = the rest.

Experiments:
[1] = P. berghei load reduction in hepatocytes – cell-based, HepG2, luciferase luminescence, HepG2 viability, primary screen (AID 624349; in the data active = parasite load remaining mostly below about 12%, no sharp cut-off; inactive = mostly above about 10%;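 note: 100% = mean of DMSO negative control wells on the same plate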); settings: P. berghei liver stage in HepG2, luciferase luminescence, concentration not given here; parasite load remaining: stronger effect = lower value; viability: measured here: HepG2 viability without parasites
[2] = EMT-state selective cytotoxicity in co-culture – imaging, PC-3E GFP, TEM4-18 mCherry, primary screen (AID 1345086;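 active = compounds killing one labelled cell type while sparing the other, by normalised counts and ratio limits, not self-fluorescent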;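 note: cells exposed to compound for 72 h before imaging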;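 for red/green cell ratio (normalised): normalised mesenchymal count divided by normalised epithelial count so high means epithelial killing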); settings: PC-3E GFP / TEM4-18 mCherry co-culture, imaging cell counts, at 1 µM
[3] = viability loss in pontine glioma line – cell-based, SU-DIPG-XVII, MIPE5.0, CellTiter-Glo, qHTS, dose response (AID 1347060; cut-off not given, nearly all actives have AC50 up to about 26 µM;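 note: cells exposed to compound for 48 hours before viability readout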); settings: CellTiter-Glo ATP luminescence
[4] = viability loss in pontine glioma line – cell-based, SU-DIPG-XIII, MIPE5.0, CellTiter-Glo, qHTS, dose response (AID 1347064; cut-off not given, nearly all actives have AC50 up to about 23 µM;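 note: cells exposed to compound for 48 hours before the viability read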); settings: CellTiter-Glo ATP luminescence
[5] = viability loss in pontine glioma line – cell-based, SU-DIPG-XXV, MIPE5.0, CellTiter-Glo, qHTS, dose response (AID 1347065; cut-off not given, nearly all actives have AC50 up to about 26 µM;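 note: cells exposed to compound for 48 hours before ATP readout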); settings: CellTiter-Glo ATP luminescence
[6] = JHH-DIPG-1 glioma cell viability, MIPE5.0 library, CellTiter-Glo luminescence, qHTS (AID 1347067; cut-off not given, nearly all actives have AC50 up to about 26 µM;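 note: cells exposed to compound for 48 hours before readout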); settings: JHH-DIPG-1 glioma viability, CellTiter-Glo ATP luminescence
[7] = viability loss with induced miR-34 in A549 – imaging, A549 dox-inducible miR-34, nuclei and caspase counts, primary screen (AID 1347080;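 active = compounds whose cell count with miR-34 switched on is under 0.7 times the count with it off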); settings: A549 miR-34 inducible, Hoechst nuclei count, 48 h
[8] = MELAS cybrid and Rieske KO viability enhancers – cell-based, MELAS cybrids, Rieske KO mouse fibroblasts, CellTiter-Glo, primary screen (AID 1508586;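 active = mean z-score across replicates of 1.96 or higher in either the MELAS or the Rieske mutant cell line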;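 note: z relative to plate mean and SD of compound and empty wells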); settings: low glucose
[9] = target: NAD(+) hydrolase SARM1 (Homo sapiens) (UniProt Q6SZW1); assay: blocking NAD cleavage by SARM1 SAM-TIR – cell lysate, NAD-Glo luminescence (AID 1508614;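 active = compound whose remaining NAD level is above about 45 nM, limit read from the data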;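 note: higher remaining NAD means stronger inhibition of SARM1 NADase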); settings: SAM-TIR HEK293T lysate NADase, at 1 µM, stronger effect = higher value
NAD(+) hydrolase SARM1 (Homo sapiens), sequence (Q6SZW1 whole entry, looked up): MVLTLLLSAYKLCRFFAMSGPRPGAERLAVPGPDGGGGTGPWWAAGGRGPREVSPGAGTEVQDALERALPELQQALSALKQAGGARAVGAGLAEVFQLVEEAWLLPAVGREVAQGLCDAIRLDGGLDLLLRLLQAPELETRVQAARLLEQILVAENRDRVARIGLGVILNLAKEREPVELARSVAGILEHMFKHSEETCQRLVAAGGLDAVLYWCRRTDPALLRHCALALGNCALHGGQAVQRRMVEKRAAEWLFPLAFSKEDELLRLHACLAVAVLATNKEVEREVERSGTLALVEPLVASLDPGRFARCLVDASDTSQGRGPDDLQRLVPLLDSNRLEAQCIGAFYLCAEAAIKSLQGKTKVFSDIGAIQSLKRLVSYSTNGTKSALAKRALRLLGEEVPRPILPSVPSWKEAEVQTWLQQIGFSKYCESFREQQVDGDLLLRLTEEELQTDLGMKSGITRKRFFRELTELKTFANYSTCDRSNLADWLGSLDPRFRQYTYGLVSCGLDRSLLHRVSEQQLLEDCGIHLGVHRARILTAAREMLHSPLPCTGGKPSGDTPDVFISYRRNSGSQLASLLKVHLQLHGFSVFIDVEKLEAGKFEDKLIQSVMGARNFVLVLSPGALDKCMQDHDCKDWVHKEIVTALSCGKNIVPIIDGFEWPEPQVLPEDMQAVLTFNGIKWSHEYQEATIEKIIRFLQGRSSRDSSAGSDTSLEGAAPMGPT

[10] = galactose survival enhancers in mitochondrial complex I cybrids – cell-based, galactose medium, ATP luminescence, primary screen (AID 1645843;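 active = z-score of at least 1.8 in each of two replicates, scored against plate mean and spread of sample wells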;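 note: positive z means more ATP and so rescue of galactose-driven cybrid death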); settings: complex I mutant cybrid cells, 72 h, stronger effect = higher value
[11] = growth inhibition, single agent or in combination, cell-based, chromothripsis tumors, cisplatin or BGB combos (AID 1671449); settings: LFS_MB_P medulloblastoma cells;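 note: cells exposed for 96 hours; 0% = vehicle DMSO and 100% = killing by high DMSO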
[12] = growth inhibition, single agent and combos, cell-based, chromothripsis tumors, cisplatin or BGB combos (AID 1671450); settings: HDN33 neuroblastoma cells, stronger effect = higher value;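 note: cells exposed to compound for four days; 0% = vehicle DMSO and 100% = cell killing by high DMSO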
[13] = growth inhibition, single agents and combos, ICB984, cell-based, cisplatin or BGB combos, synergistic combos for chromothripsis tumors (AID 1671451; call rule not given here;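 note: cells exposed for 96 hours before readout; 0% = vehicle DMSO and 100% = killing by high DMSO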); settings: ICB984 medulloblastoma cells, drug combinations, stronger effect = higher value
[14] = growth inhibition, single agents and combos, LFS_MB_1R, cell-based, cisplatin or BGB combos, synergistic combos for chromothripsis tumors (AID 1671452); settings: LFS_MB_1R medulloblastoma cells, stronger effect = higher value;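 note: cells exposed for 96 hours before readout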
[15] = growth inhibition, single agents and combos, HTB85, cell-based, BGB or cisplatin IC20 combos, synergistic combos for chromothripsis tumors (AID 1671453); settings: HTB85 osteosarcoma cells, drug combinations, at 0.5 µM, stronger effect = higher value;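 note: cells exposed for 96 hours before readout; 0% = vehicle DMSO and 100% = high DMSO killing control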
[16] = measured here: combination with BGB IC40, at 0.05 µM

Question: With `Cc1c(-c2cnccn2)ssc1=S` as the compound, how does the parasite load remaining [1] read?
Answer: 10.1% (inactive)

Question: What about the viability [1] of the same compound?
Answer: 65%

Question: What about the red/green cell ratio (normalised) ([2]; actives lie on both sides, counts scaled to control wells, 1 = unselective) of the same compound?
Answer: 1.09 (inactive)

Question: What about the normalised cell number ([2]; measured here: epithelial PC-3E GFP cell survival) of the same compound?
Answer: 0.9

Question: What about the normalised cell number ([2]; measured here: mesenchymal TEM4-18 mCherry cell survival) of the same compound?
Answer: 0.98

Question: And the AC50 [3]?
Answer: 10.5 µM (active)

Question: What about the AC50 [4] of the same compound?
Answer: 10.5 µM (active)

Question: What about the AC50 [5] of the same compound?
Answer: 11.8 µM (active)

Question: And the AC50 [6]?
Answer: 14.8 µM (active)

Question: What about the fold change ([7]; stronger effect = lower value, cell number ratio, induced over uninduced) of the same compound?
Answer: 0.88 (inactive)

Question: What about the fold change ([7]; measured here: relative caspase fold change +Dox/-Dox) of the same compound?
Answer: 1.25

Question: And the cell count ([7]; measured here: total cells with miR-34 induction, stronger effect = lower value)?
Answer: 9050

Question: What about the cell count ([7]; measured here: total cells without miR-34 induction) of the same compound?
Answer: 10300

Question: What about the z-score ([8]; MELAS cybrid survival, CellTiter-Glo 48 h, stronger effect = higher value) of the same compound?
Answer: 0.683 (inactive)

Question: And the z-score ([8]; Rieske KO mouse fibroblast survival, CellTiter-Glo 72 h)?
Answer: -0.106

Question: And the remaining NAD [9]?
Answer: 10 nM (inactive)

Question: What about the z-score [10] of the same compound?
Answer: -0.085 (inactive)

Question: And the inhibition ([11]; at 0.5 µM, stronger effect = higher value)?
Answer: -20.5% (inactive)

Question: What about the inhibition ([11]; measured here: combination with BGB IC20, at 0.005 µM) of the same compound?
Answer: -19.2%

Question: And the inhibition ([11]; measured here: combination with BGB IC40, at 0.005 µM)?
Answer: -19%

Question: What about the inhibition [11, 16] of the same compound?
Answer: -17.6%

Question: What about the inhibition ([11]; measured here: combination with cisplatin, at 0.5 µM, stronger effect = higher value) of the same compound?
Answer: -32.1%

Question: And the inhibition ([11]; measured here: combination with cisplatin, at 5 µM, stronger effect = higher value)?
Answer: -10.5%

Question: What about the inhibition ([12]; BGB combo, at 5 µM) of the same compound?
Answer: -58.5%

Question: And the inhibition ([12]; at 0.5 µM)?
Answer: -42% (inactive)

Question: What about the inhibition ([12]; cisplatin combo, at 5 µM) of the same compound?
Answer: -70%

Question: What about the inhibition ([12]; measured here: with BGB IC20 combination, at 0.5 µM) of the same compound?
Answer: -31.4%

Question: And the inhibition ([12]; measured here: with cisplatin IC20 combination, at 0.5 µM)?
Answer: -48.3%

Question: And the inhibition ([12]; single agent, at 5 µM)?
Answer: -46.9%

Question: What about the inhibition ([13]; BGB IC20 combo, at 0.005 µM) of the same compound?
Answer: -28.8%

Question: And the inhibition ([13]; BGB IC40 combo, at 0.005 µM)?
Answer: -23.8%

Question: What about the inhibition ([13]; BGB IC40 combo, at 0.05 µM) of the same compound?
Answer: -8.66%

Question: What about the inhibition ([13]; at 0.5 µM) of the same compound?
Answer: -19.7% (inactive)

Question: What about the inhibition ([13]; cisplatin combo, at 0.05 µM) of the same compound?
Answer: -8.66%

Question: What about the inhibition ([13]; cisplatin combo, at 0.5 µM) of the same compound?
Answer: -33.7%

Question: What about the inhibition ([13]; cisplatin combo, at 5 µM) of the same compound?
Answer: -21.2%

Question: And the inhibition ([13]; measured here: 5 uM single agent, at 5 µM)?
Answer: -0.147%

Question: What about the inhibition ([14]; at 0.5 µM) of the same compound?
Answer: -48.5% (inactive)

Question: And the inhibition [14, 16]?
Answer: 12.7%

Question: What about the inhibition ([14]; measured here: combination with cisplatin, at 0.5 µM) of the same compound?
Answer: -42.8%

Question: What about the inhibition ([14]; measured here: combination with cisplatin, at 5 µM) of the same compound?
Answer: -46.1%

Question: And the inhibition [15]?
Answer: -26% (inactive)
